The supplement of paper PMC11732987, “Enantioselective OTUD7B fragment discovery through chemoproteomics screening and high-throughput optimisation” (Communications Chemistry, 2025)

Legend:
Test in all cases: log2 ratio of Biotin-Ahx-Ub-VS probe labelling (fragment/DMSO); higher = less target engagement (more negative = stronger competition), active = hit call of the paper (q ≤ 0.05, log2 ratio ≤ -1)
Conditions in all cases: compound concentration: 200 uM; treatment time: 3 h
USP19 = biological target: T1, USP19 (UniProt O94966)
T1 sequence (whole entry): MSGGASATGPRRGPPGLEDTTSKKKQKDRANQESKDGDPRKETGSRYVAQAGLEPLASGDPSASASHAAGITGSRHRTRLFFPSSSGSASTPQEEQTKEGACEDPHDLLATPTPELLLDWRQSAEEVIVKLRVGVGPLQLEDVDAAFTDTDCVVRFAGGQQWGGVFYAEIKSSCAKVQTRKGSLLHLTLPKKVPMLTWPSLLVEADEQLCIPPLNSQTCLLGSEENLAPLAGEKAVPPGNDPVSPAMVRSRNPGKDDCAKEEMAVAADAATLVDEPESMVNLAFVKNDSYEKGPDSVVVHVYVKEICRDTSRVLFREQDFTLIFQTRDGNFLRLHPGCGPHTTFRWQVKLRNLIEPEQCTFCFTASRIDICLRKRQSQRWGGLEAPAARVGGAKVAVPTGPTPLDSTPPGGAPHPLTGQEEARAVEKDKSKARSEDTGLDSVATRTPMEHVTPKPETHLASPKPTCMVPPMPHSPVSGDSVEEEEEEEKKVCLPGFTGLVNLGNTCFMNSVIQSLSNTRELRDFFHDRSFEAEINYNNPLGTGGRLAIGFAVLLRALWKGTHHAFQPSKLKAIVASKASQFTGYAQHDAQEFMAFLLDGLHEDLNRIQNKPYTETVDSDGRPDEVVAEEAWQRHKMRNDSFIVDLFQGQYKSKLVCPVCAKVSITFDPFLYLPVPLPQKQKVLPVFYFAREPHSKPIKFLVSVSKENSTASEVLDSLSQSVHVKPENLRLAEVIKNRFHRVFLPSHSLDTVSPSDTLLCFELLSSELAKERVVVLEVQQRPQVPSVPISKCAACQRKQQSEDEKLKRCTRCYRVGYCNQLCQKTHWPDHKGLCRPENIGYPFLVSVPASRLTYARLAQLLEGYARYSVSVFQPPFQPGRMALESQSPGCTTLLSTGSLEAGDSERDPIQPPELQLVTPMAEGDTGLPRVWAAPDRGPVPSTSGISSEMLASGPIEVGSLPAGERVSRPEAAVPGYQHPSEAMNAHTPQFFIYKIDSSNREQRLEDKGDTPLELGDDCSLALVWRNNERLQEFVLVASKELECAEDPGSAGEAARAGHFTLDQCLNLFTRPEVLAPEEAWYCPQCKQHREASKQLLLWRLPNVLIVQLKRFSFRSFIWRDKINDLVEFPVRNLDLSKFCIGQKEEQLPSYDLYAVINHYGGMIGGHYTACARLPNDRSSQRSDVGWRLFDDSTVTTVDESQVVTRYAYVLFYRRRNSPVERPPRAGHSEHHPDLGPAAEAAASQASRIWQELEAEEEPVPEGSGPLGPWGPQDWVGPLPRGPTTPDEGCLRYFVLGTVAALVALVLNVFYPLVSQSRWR
Summary of the method: (§1)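 HEK293T lysate, 495 µg per sample in Tris/CHAPS/IGEPAL buffer with protease inhibitors, was treated in triplicate with fragment at 200 µM or vehicle for 3 h and then with Biotin-Ahx-Ub-VS at 0.5 µM final for 1 h. Labelled DUBs were NeutrAvidin-enriched, digested with LysC and trypsin, and run by diaPASEF LC-MS/MS. Spectronaut label-free quantities were global-median-normalised, and values are average log2 fragment/vehicle ratios by unpaired t-test on proteins with ≥2 unique peptides.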

USP22 = biological target: T2, USP22 (UniProt Q9UPT9)
T2 sequence (whole entry): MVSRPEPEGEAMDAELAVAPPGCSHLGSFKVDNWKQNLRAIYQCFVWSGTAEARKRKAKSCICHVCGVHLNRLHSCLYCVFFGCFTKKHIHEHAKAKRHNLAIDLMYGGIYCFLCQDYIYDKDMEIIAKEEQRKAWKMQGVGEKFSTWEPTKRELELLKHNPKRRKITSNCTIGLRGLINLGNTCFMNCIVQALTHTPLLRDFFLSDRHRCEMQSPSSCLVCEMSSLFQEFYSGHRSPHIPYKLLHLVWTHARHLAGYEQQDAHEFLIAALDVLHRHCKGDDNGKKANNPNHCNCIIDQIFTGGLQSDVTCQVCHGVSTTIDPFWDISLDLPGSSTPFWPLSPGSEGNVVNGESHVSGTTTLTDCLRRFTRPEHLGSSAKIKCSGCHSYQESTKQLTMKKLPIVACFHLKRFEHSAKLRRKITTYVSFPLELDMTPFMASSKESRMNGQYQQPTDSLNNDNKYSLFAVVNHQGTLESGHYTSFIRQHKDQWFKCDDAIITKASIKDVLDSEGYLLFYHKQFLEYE
Summary of the method: as §1

USP24 = USP24 (UniProt Q9UPU5)
Sequence of USP24 (Q9UPU5 whole entry): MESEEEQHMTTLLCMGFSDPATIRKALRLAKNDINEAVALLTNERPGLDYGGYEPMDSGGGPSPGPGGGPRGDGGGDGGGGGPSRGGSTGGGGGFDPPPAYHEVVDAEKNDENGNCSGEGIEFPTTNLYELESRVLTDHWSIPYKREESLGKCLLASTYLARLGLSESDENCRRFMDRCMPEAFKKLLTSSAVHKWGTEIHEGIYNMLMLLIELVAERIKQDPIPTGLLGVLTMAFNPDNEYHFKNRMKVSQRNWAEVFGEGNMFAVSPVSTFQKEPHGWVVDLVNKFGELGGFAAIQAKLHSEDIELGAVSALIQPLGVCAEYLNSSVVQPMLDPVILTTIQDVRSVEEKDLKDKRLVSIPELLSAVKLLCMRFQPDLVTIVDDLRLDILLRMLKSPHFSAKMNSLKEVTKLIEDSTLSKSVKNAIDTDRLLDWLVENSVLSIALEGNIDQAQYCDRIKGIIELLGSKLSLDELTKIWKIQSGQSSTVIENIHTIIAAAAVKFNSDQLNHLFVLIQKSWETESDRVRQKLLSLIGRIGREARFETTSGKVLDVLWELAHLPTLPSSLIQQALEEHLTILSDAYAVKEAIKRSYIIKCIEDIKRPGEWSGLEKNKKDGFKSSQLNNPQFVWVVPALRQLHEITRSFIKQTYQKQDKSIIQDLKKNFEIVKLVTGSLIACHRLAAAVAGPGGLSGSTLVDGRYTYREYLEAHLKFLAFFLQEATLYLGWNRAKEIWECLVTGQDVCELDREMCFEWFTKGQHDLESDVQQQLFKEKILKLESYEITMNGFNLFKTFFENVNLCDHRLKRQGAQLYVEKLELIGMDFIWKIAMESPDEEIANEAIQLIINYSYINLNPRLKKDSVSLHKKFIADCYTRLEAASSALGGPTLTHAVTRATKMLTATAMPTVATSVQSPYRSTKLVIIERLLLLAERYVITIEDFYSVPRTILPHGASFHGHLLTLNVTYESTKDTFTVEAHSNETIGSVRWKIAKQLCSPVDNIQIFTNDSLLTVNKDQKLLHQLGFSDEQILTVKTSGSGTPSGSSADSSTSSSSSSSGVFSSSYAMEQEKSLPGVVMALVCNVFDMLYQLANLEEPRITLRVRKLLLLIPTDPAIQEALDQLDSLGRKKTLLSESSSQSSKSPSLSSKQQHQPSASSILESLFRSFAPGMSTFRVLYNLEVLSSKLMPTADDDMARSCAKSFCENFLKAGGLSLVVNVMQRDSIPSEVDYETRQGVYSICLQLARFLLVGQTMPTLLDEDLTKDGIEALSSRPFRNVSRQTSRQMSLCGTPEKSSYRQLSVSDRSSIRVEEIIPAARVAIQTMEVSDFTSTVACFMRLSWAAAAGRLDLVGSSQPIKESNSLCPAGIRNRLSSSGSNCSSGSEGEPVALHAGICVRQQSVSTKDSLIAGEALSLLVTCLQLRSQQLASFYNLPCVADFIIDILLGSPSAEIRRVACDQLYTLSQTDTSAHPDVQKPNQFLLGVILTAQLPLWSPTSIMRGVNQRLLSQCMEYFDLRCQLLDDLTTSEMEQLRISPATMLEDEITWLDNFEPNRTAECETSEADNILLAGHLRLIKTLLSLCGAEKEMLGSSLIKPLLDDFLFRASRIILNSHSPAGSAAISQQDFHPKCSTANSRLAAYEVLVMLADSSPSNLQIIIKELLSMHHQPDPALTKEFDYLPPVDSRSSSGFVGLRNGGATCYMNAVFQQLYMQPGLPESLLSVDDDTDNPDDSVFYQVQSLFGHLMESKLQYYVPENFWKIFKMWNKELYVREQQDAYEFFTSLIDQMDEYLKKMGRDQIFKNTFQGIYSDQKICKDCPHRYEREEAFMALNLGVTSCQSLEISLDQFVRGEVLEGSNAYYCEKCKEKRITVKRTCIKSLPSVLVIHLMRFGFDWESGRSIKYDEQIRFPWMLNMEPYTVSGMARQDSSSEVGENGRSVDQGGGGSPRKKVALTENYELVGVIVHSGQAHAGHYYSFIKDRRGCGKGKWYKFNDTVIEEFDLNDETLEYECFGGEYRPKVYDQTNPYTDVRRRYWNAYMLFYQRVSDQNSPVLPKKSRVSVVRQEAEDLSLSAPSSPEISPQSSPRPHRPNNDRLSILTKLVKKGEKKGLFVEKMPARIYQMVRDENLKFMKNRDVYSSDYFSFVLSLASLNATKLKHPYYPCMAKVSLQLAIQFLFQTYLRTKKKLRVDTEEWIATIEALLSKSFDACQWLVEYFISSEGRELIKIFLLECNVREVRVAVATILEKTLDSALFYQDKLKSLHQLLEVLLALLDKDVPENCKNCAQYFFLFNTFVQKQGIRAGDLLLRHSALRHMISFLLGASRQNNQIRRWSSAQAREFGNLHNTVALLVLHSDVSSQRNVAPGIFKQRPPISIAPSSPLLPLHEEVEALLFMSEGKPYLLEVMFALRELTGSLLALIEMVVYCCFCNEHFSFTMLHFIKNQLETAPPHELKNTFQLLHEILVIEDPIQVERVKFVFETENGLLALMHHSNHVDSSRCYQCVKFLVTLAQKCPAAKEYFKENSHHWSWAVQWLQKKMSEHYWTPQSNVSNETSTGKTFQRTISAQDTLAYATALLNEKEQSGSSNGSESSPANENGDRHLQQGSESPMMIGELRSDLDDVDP
Summary of the method: as §1

USP25 = biological target: T3, USP25 (UniProt Q9UHP3)
T3 sequence (whole entry): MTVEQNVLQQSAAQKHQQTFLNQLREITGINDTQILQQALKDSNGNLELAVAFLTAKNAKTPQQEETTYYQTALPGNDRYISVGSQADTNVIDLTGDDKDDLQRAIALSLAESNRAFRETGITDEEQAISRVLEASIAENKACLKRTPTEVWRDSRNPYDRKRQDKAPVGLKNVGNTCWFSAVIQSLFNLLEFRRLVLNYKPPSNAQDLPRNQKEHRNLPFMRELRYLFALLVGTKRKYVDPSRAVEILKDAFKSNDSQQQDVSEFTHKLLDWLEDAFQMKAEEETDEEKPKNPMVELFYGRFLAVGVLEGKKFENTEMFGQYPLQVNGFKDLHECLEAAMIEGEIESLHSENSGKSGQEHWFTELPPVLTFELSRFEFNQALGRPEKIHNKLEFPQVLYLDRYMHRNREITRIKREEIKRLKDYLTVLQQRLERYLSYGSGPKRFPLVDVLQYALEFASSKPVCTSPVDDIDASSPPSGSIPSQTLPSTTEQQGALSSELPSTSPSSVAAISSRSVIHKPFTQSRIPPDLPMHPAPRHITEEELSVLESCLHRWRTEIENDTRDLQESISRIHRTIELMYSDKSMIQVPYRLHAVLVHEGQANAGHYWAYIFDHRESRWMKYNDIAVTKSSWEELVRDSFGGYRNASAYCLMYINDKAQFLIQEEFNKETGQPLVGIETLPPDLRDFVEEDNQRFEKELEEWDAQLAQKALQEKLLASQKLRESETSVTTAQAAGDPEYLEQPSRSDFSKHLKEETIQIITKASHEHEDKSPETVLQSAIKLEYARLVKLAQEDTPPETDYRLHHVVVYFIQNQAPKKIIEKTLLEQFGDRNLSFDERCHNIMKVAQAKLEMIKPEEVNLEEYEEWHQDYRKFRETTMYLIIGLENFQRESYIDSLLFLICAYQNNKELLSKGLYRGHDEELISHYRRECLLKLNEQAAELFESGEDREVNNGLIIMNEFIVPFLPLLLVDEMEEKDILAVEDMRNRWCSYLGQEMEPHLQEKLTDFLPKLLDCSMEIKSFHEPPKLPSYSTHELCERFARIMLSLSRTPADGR
Summary of the method: as §1

USP28 = biological target: T4, USP28 (UniProt Q96RU2)
T4 sequence (whole entry): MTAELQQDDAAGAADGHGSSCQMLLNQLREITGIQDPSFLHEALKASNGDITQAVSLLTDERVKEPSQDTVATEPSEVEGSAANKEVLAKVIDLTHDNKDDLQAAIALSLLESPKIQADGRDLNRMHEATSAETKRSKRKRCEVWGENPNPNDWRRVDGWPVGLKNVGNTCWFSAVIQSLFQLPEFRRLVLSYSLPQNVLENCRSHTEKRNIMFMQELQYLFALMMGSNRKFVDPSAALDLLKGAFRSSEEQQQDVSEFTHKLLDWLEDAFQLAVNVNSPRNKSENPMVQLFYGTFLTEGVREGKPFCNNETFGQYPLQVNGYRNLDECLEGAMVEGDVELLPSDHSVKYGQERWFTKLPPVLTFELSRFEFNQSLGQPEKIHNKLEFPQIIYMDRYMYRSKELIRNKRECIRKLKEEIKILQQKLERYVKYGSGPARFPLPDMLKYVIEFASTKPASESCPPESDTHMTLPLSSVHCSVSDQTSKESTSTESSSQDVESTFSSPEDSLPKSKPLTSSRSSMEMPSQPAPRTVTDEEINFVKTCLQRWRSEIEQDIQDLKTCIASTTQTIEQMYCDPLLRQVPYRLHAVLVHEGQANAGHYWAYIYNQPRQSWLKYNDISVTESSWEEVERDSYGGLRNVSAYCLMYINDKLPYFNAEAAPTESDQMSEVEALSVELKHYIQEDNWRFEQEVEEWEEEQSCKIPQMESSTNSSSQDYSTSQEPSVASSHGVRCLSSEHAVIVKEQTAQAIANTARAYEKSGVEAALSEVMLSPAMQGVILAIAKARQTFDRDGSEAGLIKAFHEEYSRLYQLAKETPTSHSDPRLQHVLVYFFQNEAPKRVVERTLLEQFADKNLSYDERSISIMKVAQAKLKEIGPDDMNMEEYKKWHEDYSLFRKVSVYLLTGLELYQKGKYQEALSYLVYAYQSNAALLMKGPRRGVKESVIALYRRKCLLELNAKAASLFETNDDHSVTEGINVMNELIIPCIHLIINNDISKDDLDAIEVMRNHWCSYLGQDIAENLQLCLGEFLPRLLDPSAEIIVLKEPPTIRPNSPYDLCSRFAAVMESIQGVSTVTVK
Summary of the method: as §1

Measured: log2 ratio of Biotin-Ahx-Ub-VS probe labelling

O=C(CCl)N1CCC(OCc2ccccc2F)CC1
inactive: USP19 -0.0583 | USP22 -0.181 | USP24 -0.486 | USP25 -0.163 | USP28 -0.161
